Inconclusive results are not listed. Activity calls are given as the source filed them. How the source made its calls: active means hit-call score of the fitted dose curve at least 0.9, where 1 is the maximum; inconclusive means response in the unintended direction; inactive means score below 0.9.
molecular target: human Retinoid X Receptor beta (RXRb), RXRB (gene 6257) (UniProt P28702); experiment: ATG_RXRb_TRANS: Attagene TRANS-FACTORIAL HepG2 Assay for human Retinoid X Receptor beta (RXRb) (AID 2283013)
Summary of the method: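 Readout is reporter transcript induction after 24 h dosing. It is measured by RT-PCR of total RNA followed by fluorescent capillary electrophoresis. HepG2 liver cells carry transfected multiple reporter units driven by an exogenous RXRb-Gal4 fusion; activity is relative to DMSO.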

Chain of human Retinoid X Receptor beta (RXRb), RXRB (gene 6257) (P28702 whole entry, looked up, the tested form may be a part): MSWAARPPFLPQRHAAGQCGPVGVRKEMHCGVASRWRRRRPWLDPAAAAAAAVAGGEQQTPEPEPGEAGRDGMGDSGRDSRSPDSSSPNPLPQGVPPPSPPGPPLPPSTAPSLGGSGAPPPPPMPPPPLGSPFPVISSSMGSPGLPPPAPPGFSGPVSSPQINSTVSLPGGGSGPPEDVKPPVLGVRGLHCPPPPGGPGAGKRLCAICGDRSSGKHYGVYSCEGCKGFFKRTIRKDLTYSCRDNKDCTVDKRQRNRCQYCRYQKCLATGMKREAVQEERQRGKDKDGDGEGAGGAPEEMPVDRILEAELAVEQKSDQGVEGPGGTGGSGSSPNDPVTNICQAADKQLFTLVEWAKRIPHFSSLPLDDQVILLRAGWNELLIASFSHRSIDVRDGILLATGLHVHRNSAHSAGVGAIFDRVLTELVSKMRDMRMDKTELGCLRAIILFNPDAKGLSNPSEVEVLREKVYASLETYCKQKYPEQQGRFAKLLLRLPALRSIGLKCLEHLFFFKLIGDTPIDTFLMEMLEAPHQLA

| SMILES | AC50 | outcome |
| --- | --- | --- |
| CC(=O)C1=C(C)[C@@H]2C[C@@]3(C1)[C@H](C)CC[C@H]3C2(C)C | 21.4 µM (active) | – |
| CC1=CCC(=C(C)C)CC1 | – | inactive |
| COc1ccc(N)c(C)c1 | – | inactive |
| CN1CCc2cccc3c2[C@H]1Cc1ccc(O)c(O)c1-3 | – | inactive |
| O=C(O)c1cccc(Cl)n1 | – | inactive |
| CC1=CCC(C(C)C)=CC1 | – | inactive |
| C=CCCCCCCCCC(=O)OCC | 100 µM (active) | – |
| C=C(C)C(=O)OCCOCCOC(=O)C(=C)C | – | inactive |
| CCCCCCCCOC(C)=O | – | inactive |
| CCCCCCCOC(C)=O | – | inactive |
| CC(CO)(CO)[N+](=O)[O-] | – | inactive |
| OC[C@@H](O)[C@H](O)[C@@H](O)[C@@H](O)CO | 54.2 µM (active) | – |
| O=c1cc(-c2ccc(O)cc2)oc2cc(O)cc(O)c12 | – | inactive |
| CCCCCC1C(=O)CCC1CC(=O)OC (stereo not drawn) | – | inactive |
| CCCCOCCOCCOCCO | – | inactive |
| NC(=O)c1cnccn1 | – | inactive |
| NC(=O)NC(N)=O | – | inactive |
| CCCCCCC(C)O (stereo not drawn) | – | inactive |
| C=CCOC(=O)/C=C\C(=O)OCC=C | – | inactive |
| CCC(C)(C)c1cc(O)c(C(C)(C)CC)cc1O | 59.9 µM (active) | – |
| CCCCOCCOC(=O)c1ccccc1C(=O)OCCOCCCC | – | inactive |
| O=S(=O)(O)CCCN1CCOCC1 | – | inactive |
| CCCCCCCCCO | – | inactive |
| N#CCCCC(C#N)CCC#N (stereo not drawn) | – | inactive |
| CCCCCC1CCC(=O)O1 (stereo not drawn) | – | inactive |
| O=C(O)c1ccco1 | – | inactive |

molecular target: human Thyroid Receptor alpha (THRa1), THRA (gene 7067) (UniProt P10827); experiment: ATG_THRa1_TRANS: Attagene TRANS-FACTORIAL HepG2 Assay for human Thyroid Receptor alpha (THRa1) (AID 2283014)
Summary of the method: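 HepG2 cells transiently transfected with chimeric NR-Gal4 and GAL4-UAS reporter units, dosed 24 h. Reporter mRNA quantified by RT-PCR, fluorescent labeling, HpaI digestion and capillary electrophoresis; gain-of-signal fit versus DMSO.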

Chain of human Thyroid Receptor alpha (THRa1), THRA (gene 7067) (P10827 whole entry, looked up, the tested form may be a part): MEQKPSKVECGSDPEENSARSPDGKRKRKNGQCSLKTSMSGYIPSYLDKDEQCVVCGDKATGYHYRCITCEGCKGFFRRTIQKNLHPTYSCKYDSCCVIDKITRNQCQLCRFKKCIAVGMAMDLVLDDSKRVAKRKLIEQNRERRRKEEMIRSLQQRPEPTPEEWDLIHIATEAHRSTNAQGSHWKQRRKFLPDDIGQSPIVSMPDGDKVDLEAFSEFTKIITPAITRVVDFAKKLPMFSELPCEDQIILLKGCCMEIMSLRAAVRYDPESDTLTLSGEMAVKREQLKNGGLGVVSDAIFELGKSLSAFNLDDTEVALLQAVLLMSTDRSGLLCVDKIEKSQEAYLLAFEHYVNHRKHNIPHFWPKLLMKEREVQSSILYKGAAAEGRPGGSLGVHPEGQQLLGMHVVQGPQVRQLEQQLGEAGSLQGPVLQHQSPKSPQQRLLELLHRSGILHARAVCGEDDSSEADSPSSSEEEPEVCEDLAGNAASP

| SMILES | outcome | AC50 |
| --- | --- | --- |
| CC(=O)C1=C(C)[C@@H]2C[C@@]3(C1)[C@H](C)CC[C@H]3C2(C)C | inactive | – |
| COc1ccc(N)c(C)c1 | – | 73.2 µM (active) |
| O=C(O)c1cccc(Cl)n1 | inactive | – |
| C=CCCCCCCCCC(=O)OCC | inactive | – |
| C1CCCNCC1 | inactive | – |
| CCCCCCCCOC(C)=O | inactive | – |
| CCCCCCCOC(C)=O | inactive | – |
| O=c1cc(-c2ccc(O)cc2)oc2cc(O)cc(O)c12 | inactive | – |
| CCCCCC1C(=O)CCC1CC(=O)OC (stereo not drawn) | inactive | – |
| O=C1CCC(=O)N1 | inactive | – |
| CCCCOCCOCCOCCO | inactive | – |
| NC(=O)c1cccnc1 | inactive | – |
| CCO[Si](CCC#N)(OCC)OCC | inactive | – |
| C=CCOC(=O)/C=C\C(=O)OCC=C | inactive | – |
| CCC(C)(C)c1cc(O)c(C(C)(C)CC)cc1O | inactive | – |
| CCCCOCCOC(=O)c1ccccc1C(=O)OCCOCCCC | inactive | – |
| CCCCOC(=O)C(C)OC(=O)CCC (stereo not drawn) | inactive | – |
| CN(C)C(=O)Nc1ccccc1 | inactive | – |
| CN(C)CCC=C1c2ccccc2CCc2ccccc21 | inactive | – |
| NC(N)=NC(N)=NCCc1ccccc1 | inactive | – |
| N#CCCCC(C#N)CCC#N (stereo not drawn) | inactive | – |
| Nc1ccn([C@H]2CC[C@@H](CO)O2)c(=O)n1 | inactive | – |

Reference: PubChem BioAssay (EPA / NIEHS)
